# According to the supplement of paper PMC4894684:
# Counter-ions that a name gives are not always drawn. ± gives the standard deviation of the averaged measurements.
# System: Toxoplasma gondii RH (in HFF)
# Test: parasite growth relative to the screen mean (all compounds = 100%); higher = less inhibition of parasite growth
# Conditions: 5 µM; 72 h; oxygen 21 %
# Method in brief: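 RH β-Gal–GFP Toxoplasma at MOI 1:5 was used to infect confluent human foreskin fibroblasts in 96-well plates within 2 h of pin-transferring compounds to 5 µM final. After 72 h at 21% O2, parasite number was determined by CPRG β-Gal assay against standard curves on the same plate. Growth is relative to the screen mean and averaged over two screens, with all compounds = 100%.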
row,SMILES,parasite growth
1,COc1ccc(-c2ccc(=N)n(CCCC(=O)O)n2)cc1,133 ± 26%
2,CCN(c1ccccc1)c1cc(=NC)n(C)c(C)n1,59 ± 11%
3,CN(C)CCC1(c2ccc(Cl)cc2)Cc2ccccc2C(=O)O1 (racemic) [(±)-AC 7954 hydrochloride],98.7 ± 67%
4,O=C1C=CC(=O)C2=C1C1c3ccccc3C2c2ccccc21,137 ± 48%
5,CC(C)(CO)Cc1cc(C(C)(C)C)c(O)c(C(C)(C)C)c1,192 ± 11%
6,CCC(=O)NC1Cc2ccccc2C(c2ccccc2)C1 (stereo not given),73.8 ± 18%
7,O=[N+]([O-])c1cccc2c(Br)[nH]nc12 [3-Bromo-7-nitroindazole],123 ± 5.8%
8,O=C(O)C1(C(=O)O)CCC1.[NH2-].[NH2-].[Pt+2] [Carboplatin],136 ± 19%
9,Cc1c(C(=O)NC2CCCCC2)sc2nc3ccc(N)cc3n12,183 ± 33%
10,COc1ccccc1C1(O)CCN(CCCn2c3ccccc3c3ccccc32)CC1 [NNC 05-2090 hydrochloride],< 0%
11,CC(C)(Sc1ccc(CCN(CCCCC2CCCCC2)C(=O)NC2CCCCC2)cc1)C(=O)O,87.9 ± 17%
12,CN1[C@@H](CC(=O)c2ccccc2)CCC[C@H]1C[C@H](O)c1ccccc1 [Lobeline hydrochloride],179 ± 40%
13,CCN(CC)CCOC(=O)C1(c2ccc([N+](=O)[O-])cc2)CCCC1 [Nitrocaramiphen hydrochloride],99.3 ± 34%
14,O=C1c2ccccc2C(Cc2ccnc(F)c2)(Cc2ccnc(F)c2)c2ccccc21,102 ± 14%
15,O=C(Nc1ccccc1)N[C@@H]1C[C@@H](C(=O)O)Nc2cc(Cl)cc(Cl)c21,104 ± 3.9%
